Vaccinia Venus = qHTS for Stage-Specific Inhibitors of Vaccinia Orthopoxvirus: Venus Reporter Primary qHTS | Vaccinia virus Venus reporter expression, fluorescence | Potency, µM (top dose mostly 36.5 µM), hits mostly inhibitors | actives 0.46% (n = 330,000) | AID 720580, 2013; calls by dose curve; tested in A549 cells; note: nearly all actives have a fitted effect of over 30% in size
VACV mCherry inh = qHTS for Stage-Specific Inhibitors of Vaccinia Orthopoxvirus: mCherry Reporter Primary qHTS | Potency, µM (series often up to 36.5 µM), hits mostly inhibitors | Vaccinia virus mCherry reporter infection, fluorescence | AID 720579, 2013 | actives 0.63% (n = 310,000); calls by dose curve; tested in A549 cells; note: nearly all actives have a fitted effect of over 35% in size
Cycloheximide cs = Cycloheximide Counterscreen for Small Molecule Inhibitors of Shiga Toxin | actives 12% (n = 300,000) | cell reporter, cycloheximide protein synthesis inhibition counterscreen | max response, %; in the data active = max response mostly above about 13%, no sharp cut-off; inactive = mostly below about 14%; note: read at 38.3 µM for the half of the compounds with a filed dose
MARV entry inh = qHTS for inhibitors of binding or entry into cells for Marburg Virus. Marburg virus pseudotyped entry inhibition, cell reporter. actives 1.8% (n = 300,000). AID 540276, 2011. Potency, µM (top dose mostly 37.8 µM), actives largely listed as inhibitors; calls by dose curve; tested in HEK293 cells
Shiga toxin inh = A qHTS for Small Molecule Inhibitors of Shiga Toxin; Vero cells, Shiga toxin protein synthesis inhibition reporter; actives 9.2% (n = 290,000); inhibition, % at 38.7 µM; in the data active = inhibition mostly above about 28%, no sharp cut-off; inactive = mostly below about 43%
Lassa entry inh = qHTS for Inhibitors of binding or entry into cells for Lassa Virus; Lassa virus pseudotype entry inhibition, cell reporter; Potency, µM (doses to about 37.9 µM), hits mostly inhibitors; actives 1.2% (n = 300,000); AID 540256, 2011; calls by dose curve; tested in HEK293 cells; note: nearly all actives have a fitted effect of over 50% in size
A number is an active result; n = inactive; u = inconclusive; x = not tested or not shown. This is one part of a sample in which hits are shown more often than they occur.

SMILES	Vaccinia Venus	VACV mCherry inh	Cycloheximide cs	MARV entry inh	Shiga toxin inh	Lassa entry inh
COc1ccc(NC(=O)c2ccc([N+](=O)[O-])o2)cc1	u	u	n	11.2µM	n	n
CCOC(=O)N1CCN(C(=O)CSCC(=O)Nc2nc(-c3cccs3)cs2)CC1	x	x	n	n	n	n
COc1ccc(C(CNC(=O)c2cccc(Br)c2)N2CCCC2)cc1 (stereo not drawn)	x	x	n	12µM	n	u
O=C1C[C@@H]2c3c(cccc3CN1Cc1ccccc1F)C[C@@H](O)[C@H]2O	n	n	x	x	x	x
COc1ccc(Oc2nc(C(F)(F)F)nc3ccccc23)cc1	n	x	n	u	n	u
Cc1oc(C(=O)O)cc1CSCc1cc(C(=O)O)c(C)o1	n	x	12.0	n	n	n
CCCCOC(=O)N/N=C/C=C/c1ccccc1	n	n	21	u	13	n
Nc1c(-c2ccccc2)cnn1-c1cccc(Cl)c1	u	u	51.4	u	81.5	u
C/C(=N/NC(=O)c1ccc(Br)s1)c1ccncc1	x	x	15.6	x	n	x
O=C(Cc1ccc[nH]c1=O)c1ccc(F)cc1	n	n	x	x	x	x
CCN1C(=O)NC(CCc2ccccc2)C(C(C)=O)=C1C (stereo not drawn)	x	x	x	n	x	x
O=C(Nc1nc(-c2ccc(Cl)s2)cs1)c1ccccc1	n	n	42	n	n	n
O=C(CCSc1ccc(Cl)c(Cl)c1)NC12CC3CC(CC(C3)C1)C2	x	x	27.1	u	n	n
CN(C)C(=O)c1cc(C(=O)c2ccccc2)c[nH]1	n	n	18.4	n	n	u
O=S(=O)(c1ccccc1)N(CC(O)Cn1c2ccccc2c2ccccc21)c1ccccc1 (stereo not drawn)	10µM	x	n	u	n	u
CC1(C)Cc2c(sc(NC(=O)/C=C/C(=O)O)c2C#N)CO1	x	x	n	x	n	x
COc1ccccc1NS(=O)(=O)c1cccc(NC(=O)Nc2ccc(Cl)cc2)c1	u	n	n	u	n	6.3µM
COc1cc2c(cc1OC)[C@@H]1C(=O)c3ccc4oc(C(C)C)cc4c3OC1CO2 (stereo partly drawn)	u	n	x	x	x	x
O=C(Nc1ccccc1)OCC1CCCN2CCCCC12 (stereo not drawn)	n	n	n	n	n	n
O=S(=O)(Nc1c(Br)cc(Br)c2cccnc12)C1CC1	x	x	n	x	n	x
Cc1ccc(-n2ncc3c(NC4CCCC4)ncnc32)cc1	n	n	x	x	x	u
O=C(CNC(=O)c1ccco1)NCC(=O)OCc1cccc(C(=O)Oc2ccccc2)c1	n	n	13	n	42	u
COC(=O)[C@@H]1CCCN1C(=O)CCc1nnc(C2CCCCC2)o1	n	n	14	u	16	n
CCN(CC)CC(O)Cn1c2ccccc2c2ccccc21 (stereo not drawn)	n	x	n	12.6µM	n	u
COCCCN=Cc1c(C)[nH]n(-c2ccc(Br)c(C)c2)c1=O	n	n	49.4	u	37.8	11.2µM
SMILES	Vaccinia Venus	VACV mCherry inh	Cycloheximide cs	MARV entry inh	Shiga toxin inh	Lassa entry inh
Cc1ccc(NC(=O)CNCc2ccc(Cl)cc2Cl)cc1S(=O)(=O)N(C)C	n	n	n	u	n	n
O=[N+]([O-])c1ccc(N2CCN(Cc3ccccc3)CC2)s1	n	n	n	n	n	n
C/C(=N\OC(=O)c1ccc(Cl)cc1)c1sc(-c2ccccc2)nc1C	n	n	n	u	n	n
CCc1ccc(CNC(=O)CCCN2C(=O)c3cccnc3Oc3ccc(Cl)cc32)cc1	n	n	x	x	x	n
O=C(O)c1ccc(NC(=O)c2cc3c([nH]c2=O)CCCC3=O)cc1	n	n	x	x	x	x
N/C(=N\OC(=O)C1CCCCC1)c1cccnc1	x	x	n	n	n	n
O=C(NCc1ccccc1Cl)c1ccc(CSCc2ccccc2Cl)o1	n	n	x	x	x	n
Cc1ccc(S(=O)(=O)c2c(C)nn(C(C)(C)C)c2OC(=O)c2ccc(Br)o2)cc1	11µM	u	n	u	n	11µM
COc1cccc(/C(N)=N/OC(=O)Cc2ccccc2[N+](=O)[O-])c1	n	n	27	u	113	n
COCC(=O)N1CCC(Oc2ccc(C(=O)NC3Cc4ccccc4C3)cc2)CC1	n	n	27	n	55	n
CCOC(=O)c1ccc(N2Cc3ccccc3C2=N)cc1	n	n	34	n	126	n
CCCOC(=O)c1cccc(NC(=O)C(C)(C)C)c1	x	x	18	n	32	u
Cc1ccc(SCC(=O)NCC(C)C)cc1	x	x	n	n	44	n
Cc1nc(-c2ccccc2)nc2[nH]c(-c3ccccc3)cc(=O)c12	n	n	n	n	n	n
CN1C(=O)COC2CCC(C(=O)C3=C(C(=O)O)CCCC3)CC21 (stereo not drawn)	x	x	x	n	x	x
CN(C)S(=O)(=O)Oc1ccc(C(=O)Nc2ccc([N+](=O)[O-])cc2)cc1	x	x	n	x	n	x
C[n+]1cn(CC(O)COCc2ccccc2)c2ccccc21 (stereo not drawn)	n	n	n	n	n	n
CCN1C(=O)c2ccccc2S(=O)(=O)c2ccc(C(=O)NCc3ccccc3)cc21	n	n	x	u	x	n
O=C(CSc1cn(CCNC(=O)c2cccs2)c2ccccc12)NC1CCCCC1	n	n	n	n	n	x
COc1ccc(CCNC(=O)Cn2cccc2C(=O)c2ccccc2)cc1OC	n	n	n	n	n	n
CCC1(C)Cc2c(sc(NC(=S)NC(=O)c3ccccc3)c2C#N)CO1 (stereo not drawn)	n	n	n	n	n	n
CSCCC(NS(=O)(=O)c1ccc2c(c1)oc(=O)n2C)C(=O)NCc1cccs1 (stereo not drawn)	n	n	n	u	n	n
CCOCCCNc1ccc(-c2ccccc2)nn1	x	x	26.6	n	109.0	u
CN1CCc2nc(SCC(=O)Nc3cccc(F)c3)c(C#N)c(-c3cccs3)c2C1	n	n	n	n	52.8	n
O=C(CN1C(=O)c2ccccc2C1=O)c1ccccc1	n	x	n	n	n	n
C/C=C/c1cccc(-c2nc(C(=O)N3CCN(C)CC3)cc3c2[C@@H](CCO)N(C(=O)NC(C)C)C3)c1	n	n	x	x	x	x
COc1nnc(-c2ccccc2)s1	n	n	n	u	41	n
O=C(NCC(F)(F)F)C1C(=O)Nc2ccccc2C(=O)N1C1CCCC1 (stereo not drawn)	n	n	x	x	x	x
Cc1ccc(CCNC(=O)c2cn(C)c3ccc(S(=O)(=O)N(C)C4CCCCC4)cc3c2=O)cc1	n	n	x	n	x	n
